Holding throughout (assay): NCI-60 one-dose screen, 48 h (100 = growth as untreated, 0 = no growth, -100 = all killed)
One test relates to HCT-15 colon. Conditions: 10 µM unless noted.
The test system of a further test is HT29 colon. The conditions noted are these: 10 µM unless noted.
The subject of another test is SNB-75 CNS. The conditions noted are these: 10 µM unless noted.
The next test concerns SNB-19 CNS. The conditions noted are these: 10 µM unless noted.
In the next test the test system is U251 CNS. Conditions: 10 µM unless noted.
Another test has as its system PC-3 prostate. The conditions noted are these: 10 µM unless noted.
Another test has as its system SK-MEL-5 melanoma. Conditions: 10 µM unless noted.
For the next test, the system named is UACC-62 melanoma. The conditions noted are these: 10 µM unless noted.
In the next test the test system is LOX IMVI melanoma. Conditions: 10 µM unless noted.
In the next test the test system is SK-MEL-28 melanoma. Conditions: 10 µM unless noted.
Another test has as its system SK-MEL-2 melanoma. Conditions: 10 µM.
A further test relates to EKVX NSCLC. Conditions: 10 µM unless noted.
The next test has as its system SN12C renal. The conditions noted are these: 10 µM unless noted.
A further test relates to UO-31 renal. Conditions: 10 µM unless noted.
Another test has as its system TK-10 renal. Conditions: 10 µM unless noted.
In another test the test system is ACHN renal. The conditions noted are these: 10 µM unless noted.
For a further test, the system named is A498 renal. Conditions: 10 µM unless noted.
A further test deals with CCRF-CEM leukemia. The conditions noted are these: 10 µM unless noted.
In another test the test system is MOLT-4 leukemia. Conditions: 10 µM unless noted.

About 83,000 compounds went through this panel and 20% of them were active in at least one assay; those are over-represented in the sample as a whole.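 Percent growth is the endpoint: 0 to 100 indicates growth inhibition (40 means 60% inhibition), 0 means no net growth, and negative values indicate cell death.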 A number with no mark means an inactive call. Active and inactive are the calls of the source. How the source made its calls: active means growth percent below 10; inactive means the rest.

On to `CCCC(=O)OCC1OC(n2cnc3c(=S)nc[nH]c32)C(OC(=O)CCC)C1OC(=O)CCC` (centres undefined), for which the growth in the test with HCT-15 colon is 56.4%; with HT29 colon it was 35.9%; with SNB-75 CNS, 52.9%; in the test on SNB-19 CNS, 74.4%; with U251 CNS it was 87.6%; with PC-3 prostate, 59.7%. The growth in the test with SK-MEL-5 melanoma was 38.6%; with UACC-62 melanoma, 13.7%; with LOX IMVI melanoma, 11.7%; in the test on SK-MEL-28 melanoma, 98.2%; with SK-MEL-2 melanoma, 12.5%; with EKVX NSCLC, 69.3%. The growth in the test on SN12C renal is 49.9%; in the test on UO-31 renal, 32.6%; in the test with TK-10 renal it was 6.59% (active); in the test with ACHN renal, 41.5%; in the test with A498 renal, 30.8%; in the test on CCRF-CEM leukemia it was 24.6%. In addition, the growth in the test with MOLT-4 leukemia was 18.6%.

Take `Cc1ccc2oc(=O)cc(-c3cc(-c4cc5ccccc5oc4=O)nc(N)c3C#N)c2c1`: the growth with HCT-15 colon is 91.1%; in the test on HT29 colon it was 68.3%; in the test on SNB-75 CNS, 34%; in the test with SNB-19 CNS, 75.8%; with U251 CNS it was 54.3%; with PC-3 prostate, 69%. The growth was 60.8% with SK-MEL-5 melanoma; 81.5% with UACC-62 melanoma; 78.2% in the test on LOX IMVI melanoma; 76.7% with SK-MEL-28 melanoma; 87.2% in the test with SK-MEL-2 melanoma; 79% in the test with EKVX NSCLC. In addition, the growth in the test on SN12C renal is 68.2%; in the test on UO-31 renal, 48.5%; in the test with TK-10 renal it was 71.9%; in the test on ACHN renal, 41.6%; in the test on A498 renal, 80.1%; with CCRF-CEM leukemia, 93.7%. Besides, the growth with MOLT-4 leukemia was 93.9%.

Consider `Cc1sc2c(c1C)c(=O)nc1c(-c3nc(-c4ccccc4)cs3)n[nH]n12`, for which the growth with HCT-15 colon is 82.4%; in the test with HT29 colon, 107%; in the test on SNB-75 CNS, 101%; with SNB-19 CNS it was 102%; with U251 CNS, 94%; in the test with PC-3 prostate, 82.1%. For the same compound, the growth is 102% in the test with SK-MEL-5 melanoma; 91.8% in the test with UACC-62 melanoma; 95.9% with LOX IMVI melanoma; 106% with SK-MEL-28 melanoma; 99.9% with SK-MEL-2 melanoma; 80.1% in the test with EKVX NSCLC. Also, the growth with SN12C renal is 100%; with UO-31 renal, 76.2%; in the test on TK-10 renal, 145%; in the test on ACHN renal, 97.1%; in the test with A498 renal, 105%; in the test on CCRF-CEM leukemia, 85.8%. The growth with MOLT-4 leukemia is 85.7%.

Regarding `CSC1=C(N)C(=O)c2[nH]cc(CO)c2C1=N`, the growth in the test with HCT-15 colon was -89.2% (active); with HT29 colon, -9.17% (active); with SNB-75 CNS, -80.2% (active); in the test with SNB-19 CNS, -92.2% (active); in the test with U251 CNS, -95.1% (active); in the test on PC-3 prostate, -39.9% (active). Also, the growth with SK-MEL-5 melanoma was -98.8% (active); with UACC-62 melanoma, -83.2% (active); with LOX IMVI melanoma it was -84.9% (active); in the test with SK-MEL-28 melanoma, -78% (active); in the test with SK-MEL-2 melanoma it was -52.3% (active); in the test on EKVX NSCLC, -56.6% (active). For the same compound, the growth in the test with SN12C renal is -49% (active); in the test with UO-31 renal, -96% (active); in the test with TK-10 renal it was -83.7% (active); in the test on ACHN renal it was 1.86% (active); with A498 renal, -89.6% (active); in the test on CCRF-CEM leukemia, 3.16% (active). In the test on MOLT-4 leukemia, the growth is -24.3% (active).

Regarding `CC[n+]1c(/C=C/C=C2\N(C)c3ccccc3C2(C)C)sc2ccccc21`, the growth is 6.66% (active) in the test with HCT-15 colon; 6.94% (active) in the test with HT29 colon; 28.8% in the test on SNB-75 CNS; 31.9% with SNB-19 CNS; 10.8% in the test on U251 CNS; 17.4% with PC-3 prostate. Besides, the growth with SK-MEL-5 melanoma was -89.7% (active); in the test on UACC-62 melanoma, 12.4%; with LOX IMVI melanoma it was 2.76% (active); in the test on SK-MEL-28 melanoma it was 37.1%; with SK-MEL-2 melanoma it was -16.2% (active); with EKVX NSCLC, 10.9%. Moreover, the growth is 5.6% (active) in the test with SN12C renal; 12.6% with UO-31 renal; 21.5% with TK-10 renal; 7.97% (active) in the test on ACHN renal; 12.3% with A498 renal; 3.17% (active) in the test with CCRF-CEM leukemia. Moreover, in the test on MOLT-4 leukemia, the growth was -19.1% (active).

On to `CCCCCCCCCCCC[n+]1ccccc1`, for which the growth in the test with HCT-15 colon was 39.4%; in the test on HT29 colon, 1.53% (active); in the test with SNB-75 CNS, 0.831% (active); in the test with SNB-19 CNS, 8.57% (active); in the test with U251 CNS, -0.664% (active); in the test on PC-3 prostate, -38.2% (active). The growth was -95.3% (active) in the test with SK-MEL-5 melanoma; -41.9% (active) with UACC-62 melanoma; -40.9% (active) in the test with LOX IMVI melanoma; 21.4% in the test with SK-MEL-28 melanoma; -30.4% (active) in the test on SK-MEL-2 melanoma; 5.6% (active) in the test on EKVX NSCLC. The growth in the test with SN12C renal was 3.89% (active); with UO-31 renal, 35%; in the test with TK-10 renal it was -54.1% (active); in the test on ACHN renal, 36.2%; with A498 renal it was 19%; with CCRF-CEM leukemia, 1.54% (active). Moreover, the growth in the test on MOLT-4 leukemia was -19.1% (active).

The record behind these values is PubChem BioAssay (NCI).
